# Source: PubChem BioAssay
# VLA-4 inh: inhibition in human VLA-4 binding assay, primary screen, VLA-4 allosteric modulator project, MLPCN library, flow cytometry, VLA-4 expressing cells | actives 0.2% (n = 330,000) | inhibition, % (about 7 µM as worked out from the volumes in the protocol) | ligand binding flow cytometry | Integrin alpha-4 (Homo sapiens), P13612 | AID 2557, 2010; in the data active means inhibition above about 50%
# AI-2 QS mod: Vibrio harveyi AI-2 quorum sensing modulators, primary screen, JMH597 strain, luminescence/OD600 ratio; Vibrio harveyi JMH597 AI-2 luminescence/OD600 ratio, 9 h; active compounds read low; strain lacks LuxN and CqsS sensors; 0 = neutral-control median; activity change, % at 7.5 µM; actives 0.4% (n = 300,000); AID 2094, 2009; in the data active means activity change below about -75%, passing the limit was not always enough;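 further: luminescence divided by OD600 gain over 9 h not by final OD600 alone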
# NTR1 ag: agonists of human NTR1, primary screen, imaging, U2OS cells, beta-arrestin-GFP, high content; Neurotensin receptor type 1 (Homo sapiens), P30989; NTR1-U2OS beta-arrestin-GFP spot imaging, agonist mode; activation, % at 20 µM; actives 0.17% (n = 330,000); AID 493036, 2011;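 active means activation at or above 40% of the spot to cytoplasm intensity ratio, with at least 20 cells analyzed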;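 further: 0% = DMSO without peptide and 100% = 100 nM NTR1 peptide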
# Target sequence (P30989 whole entry, looked up): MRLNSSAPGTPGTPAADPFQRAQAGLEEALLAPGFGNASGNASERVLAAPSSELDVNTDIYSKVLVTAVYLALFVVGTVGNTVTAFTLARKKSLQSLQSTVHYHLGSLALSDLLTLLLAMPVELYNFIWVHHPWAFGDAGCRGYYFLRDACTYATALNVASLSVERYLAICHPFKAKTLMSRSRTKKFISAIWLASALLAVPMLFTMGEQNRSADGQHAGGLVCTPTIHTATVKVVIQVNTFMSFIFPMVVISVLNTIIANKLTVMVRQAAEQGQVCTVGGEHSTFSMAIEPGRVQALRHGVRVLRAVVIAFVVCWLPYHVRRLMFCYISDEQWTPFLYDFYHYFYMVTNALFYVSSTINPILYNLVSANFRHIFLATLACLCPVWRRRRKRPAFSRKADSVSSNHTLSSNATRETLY
# Pemphigus Ab inh: inhibitors of pemphigus antibody binding to DSG3, primary screen, biochemical, bead-based, flow cytometry, scFv-GFP; Desmoglein-3 (Homo sapiens), P32926; actives 0.48% (n = 310,000); binding (percent of control), % at 10 µM; DSG3-coupled beads, scFv-anti-DSG3-GFP binding; active compounds read low;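 active means binding more than 3 SD below its plate's average and above zero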;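 further: hits lower antibody fragment binding to DSG3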
# VLA-4 mod pick: retest of VLA-4 allosteric modulators, confirmation, cell-based, cherry-picked plates, U937, HUTS-21 LIBS antibody. shares compounds with VLA-4 inh. U937 cells, HUTS-21 LIBS mAb binding, flow cytometry; LDV ligand present at threefold Kd. inhibition, % at 6.7 µM. actives 2% (n = 1,300); in the data active means inhibition above about 40%;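 further: 0% = ligand without compound and 100% = no ligand background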
# * marks the source's active call; other numbers are inactive results; . = no result given; ! = not confirmed by another sample. This is a sample that favours compounds with a hit; in the whole collection about 1.1% have one here.
SMILES,VLA-4 inh,AI-2 QS mod,NTR1 ag,Pemphigus Ab inh,VLA-4 mod pick
O=C1COc2ccc(N3C(=O)c4ccccc4C3=O)cc2N1,52.2*,7.8,-0.1,.,9.0
CC(C)CC(=O)Nc1ccc2c(c1)nc(CCN1CCOCC1)n2C,42.8,0.4,0.6,91.0,-17.5
COc1cccc(-c2sc3ccc(OC)cc3c2-c2ccc(OCCN(C)C)cc2)c1,51.5*,.,15.4,112.3,8.8
Cc1cc(NC(=O)C(Cl)Cl)cc2c1OCO2,.,.,.,94.3,.
CCc1ccc([C@H]2C(C(=O)O)=C[C@@H](CC)N2S(=O)(=O)c2ccc(C)cc2)cc1,23.5,.,-1.4,105.0,-1.4
CCCCC[C@@H]1C=C(C(=O)O)[C@H](c2ccc3c(c2)OCO3)N1S(=O)(=O)c1ccc(C)cc1,-2.5,.,7.2,108.8,7.3
O=C(c1ccccc1Cc1ccccc1)N1CCN(S(=O)(=O)c2ccccc2Br)CC1,12.1,-2.5,7.9,97.1,.
O=S(=O)(c1cccs1)n1cccn1,18.7,26.4,-0.9,99.6,.
COc1ccccc1/C=C(\C#N)C(=O)c1cccn1C,2.4,4.1,0.6,92.8,.
COc1cccc(-n2c(Cc3cc(=O)[nH]c(=O)[nH]3)nnc2SCC(=O)N2CCCCC2)c1,8.8,23.2,0.9,109.2,-1.5
Cc1ccc2nc(NC(=O)COC(=O)c3ccc(Br)o3)sc2c1,-3.2,.,-1.3,101.1,.
Cn1c2ccccc2c2ncn(Cc3ccco3)c(=O)c21,55.3*,34.5,-0.6,107.3,0.0
O=C(Nc1ccc(C(=O)N2CCCC2)cc1)c1cc(F)c(F)cc1Cl,.,.,.,97.4,.
CCCCC[C@@H]1C=C(C(=O)O)[C@H](c2ccc(F)cc2)N1S(=O)(=O)c1ccc(C)cc1,-22.4,.,5.3,105.0,0.0
CC(Oc1cccc(Cl)c1)C(=O)Nc1nc(-c2ccccn2)cs1 (stereo unspecified),52.6*,35.5,9.2,108.8,-8.9
CCCCC[C@@H]1C=C(C(=O)O)[C@H](c2ccc(OC)c(OC)c2)N1S(=O)(=O)c1ccc(C)cc1,26.8,.,-1.3,98.1,3.3
CCOc1ccc2c(c1)C(=O)c1cc(OCC(=O)O)ccc1-2,6.2,3.9,1.6,102.3,.
NNC(=O)Cc1cccc2ccc(Cl)cc12,.,.,.,103.9,.
CCCC[C@@H]1C=C(C(=O)O)[C@H](c2ccc(Br)cc2)N1S(=O)(=O)c1ccc(C)cc1,-13.7,.,5.8,105.4,-1.4
CCCCC[C@@H]1C=C(C(=O)O)[C@H](c2cccc(C)c2)N1S(=O)(=O)c1ccc(C)cc1,21.9,.,2.5,102.6,0.6
Cc1ccc(-n2c(CSc3nc(C)cc(C)n3)nnc2SCC(=O)N2CCCC2)cc1,50.0*,5.4,1.4,100.3,-4.1
COc1cc(C(=O)NCC(c2cccs2)N2CCOCC2)ccc1OCc1ccc(Cl)cc1 (stereo unspecified),.,.,.,99.5,.
CCOc1ccc(NC(=O)Nc2ccccc2SC)cc1,67.4*,13.3,1.9,97.5,6.5
CCCCC(=O)NN(C)c1nc(-c2ccccc2)nnc1C(F)(F)F,-2.1,24.1,-1.5,104.7,.
O=C1C=CC(O)(c2cc(=O)c3c(O)cc(O)cc3o2)C=C1,9.5,24.4,2.3,93.7,.
SMILES,VLA-4 inh,AI-2 QS mod,NTR1 ag,Pemphigus Ab inh,VLA-4 mod pick
c1ccc(CN2CCN(c3ncnc4c3[nH]c3ccccc34)CC2)cc1,15.7,21.6,20.4,101.9,.
O=C1c2cccc3cccc(c23)C(=O)N1Cc1ccccn1,.,.,.,104.2,.
c1ccc2[nH]c(NCCCN3CCOCC3)nc2c1,61.8*,14.4,0.2,100.9,7.7
CCCC[C@@H]1C=C(C(=O)O)[C@H](c2ccc(CC)cc2)N1S(=O)(=O)c1ccc(C)cc1,-9.9,.,5.1,104.6,2.1
CC(C)(C)c1nnc(NC(=O)NS(=O)(=O)c2ccccc2)s1,73.4*,13.3,-0.5,100.7,3.3
Cc1ccc(NC(=O)COc2ncnc3c(Cl)cc(Cl)cc23)cc1[N+](=O)[O-],40.5,-3.0,4.3,105.2,-21.6
O=C(NCC1CCCO1)c1nn2c(C(F)(F)F)cc(-c3cccs3)nc2c1Cl (stereo unspecified),6.6,9.8,0.6,.,.
Cn1c2ccc(F)cc2c2ncn(Cc3ccco3)c(=O)c21,.,27.8,2.3,102.0,.
CCCCC[C@@H]1C=C(C(=O)O)[C@H](c2ccc(CC)cc2)N1S(=O)(=O)c1ccc(C)cc1,35.1,.,5.2,103.8,-0.8
COc1ccc(-c2sc3ccccc3c2-c2ccc(OCCN(C)C)cc2)cc1,67.0*,.,12.6,105.4,44.4*
CC(=O)c1cccc(OCc2cc(C(=O)N(C)C(C)c3ccccn3)no2)c1 (stereo unspecified),-7.3,1.9,-1.0,.,.
O=C(Cc1c(Cl)cccc1Cl)OCC(=O)c1ccc[nH]1,.,.,.,105.1,.
COc1ccc(-n2c(Cc3cc(=O)[nH]c(=O)[nH]3)nnc2SCc2ccccc2)cc1,51.1*,-13.0,-0.6,112.9,4.7
CCCc1cc(-c2[nH]ncc2-c2ccc(C(=O)OCC)o2)c(O)cc1O,-2.8,15.1,16.5,97.2,.
COCCCC1CCN(Cc2nc(-c3ccccc3)no2)CC1,42.3,25.7,1.1,93.8,7.0
O=C(NCc1ccc(F)cc1)C1CCN(S(=O)(=O)c2cccnc2)CC1,1.5,-27.9,0.0,.,.
CCCC(=O)Nc1ccc(C(=O)Nc2nc(CC(=O)OCC)cs2)cc1,56.2*,23.9,15.1,95.7,2.0
COC(=O)C(C)Oc1ccc(Oc2nc(Cl)ccc2Cl)cc1 (stereo unspecified),51.6*,14.5,-0.2,105.3,-8.2
Cc1ccc2c(c1)CO[C@]21O[C@H](CCO)C[C@H](O)[C@H]1O,.,.,.,99.4,.
CCN(CC)CCNC(=O)COc1ccc(OC)cc1,57.1*!,17.6,-1.7,121.9,1.1
CC1=C(C(=O)N(C)C)CC(CC(=O)NC(c2ccccc2)c2ccccc2)C(=O)N1CCC1=CCCCC1 (stereo unspecified),.,.,.,107.8,.
O=C(CSc1nnc(Cc2cc(=O)[nH]c(=O)[nH]2)n1-c1ccc(F)cc1)N1CCCCC1,18.0,20.7,2.6,109.0,2.4
O=C(O)c1nn2c(C(F)(F)F)cc(-c3cccs3)nc2c1Cl,45.5,9.7,4.1,104.1,1.3
CCCNC(=O)N(C)C[C@H]1Oc2ncc(C#CCc3ccccc3)cc2C(=O)N([C@H](C)CO)C[C@H]1C,.,.,.,102.4,.
CCCCCCN1C[C@@H](O)[C@H](n2cc(C3CC3)nn2)C[C@@H]1c1ccc(Cl)cc1,.,.,.,103.0,.
